Here are results for 19 compounds from PubChem BioAssay.

The structures appear in SMILES notation. Calls of active or inactive are those of the source.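 Rule for the calls: active = mean duplicate potentiation above the buffer control mean plus 5 SD of buffer wells; inactive = the rest.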

Potassium voltage-gated channel subfamily KQT member 2 (Rattus norvegicus), sequence (O88943 whole entry, looked up): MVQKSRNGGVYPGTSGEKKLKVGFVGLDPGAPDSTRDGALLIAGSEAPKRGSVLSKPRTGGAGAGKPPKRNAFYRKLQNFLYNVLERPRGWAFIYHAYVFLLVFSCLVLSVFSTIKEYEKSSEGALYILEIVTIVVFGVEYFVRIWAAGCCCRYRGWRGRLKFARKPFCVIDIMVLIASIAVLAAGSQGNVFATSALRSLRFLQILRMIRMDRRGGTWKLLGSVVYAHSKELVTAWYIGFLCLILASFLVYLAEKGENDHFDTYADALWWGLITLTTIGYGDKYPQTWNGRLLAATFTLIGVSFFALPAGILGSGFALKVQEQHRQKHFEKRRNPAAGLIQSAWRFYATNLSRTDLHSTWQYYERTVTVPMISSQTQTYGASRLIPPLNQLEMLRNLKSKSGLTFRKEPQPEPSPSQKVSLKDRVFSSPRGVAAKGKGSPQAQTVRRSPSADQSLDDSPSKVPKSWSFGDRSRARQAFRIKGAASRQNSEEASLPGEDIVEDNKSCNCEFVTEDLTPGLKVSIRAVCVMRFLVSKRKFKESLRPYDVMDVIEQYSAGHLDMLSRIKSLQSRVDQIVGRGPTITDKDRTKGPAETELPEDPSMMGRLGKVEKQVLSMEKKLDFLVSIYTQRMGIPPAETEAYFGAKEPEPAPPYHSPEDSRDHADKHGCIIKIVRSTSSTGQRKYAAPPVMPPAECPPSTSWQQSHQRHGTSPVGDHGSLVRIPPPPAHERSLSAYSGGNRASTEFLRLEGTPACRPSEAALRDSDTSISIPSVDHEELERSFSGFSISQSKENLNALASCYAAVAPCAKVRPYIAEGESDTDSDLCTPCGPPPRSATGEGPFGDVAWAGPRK

The experiment addresses Potassium voltage-gated channel subfamily KQT member 2 (Rattus norvegicus) (UniProt O88943). Description: KCNQ2 thallium flux enhancement – KCNQ2-CHO-K1 cells, selectivity assay for KCNQ1 potentiator project (AID 493009).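 Note: assay conditions were tuned for KCNQ1 rather than KCNQ2 modulators; signal is max minus min fluorescence divided by baseline after thallium stimulus.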 To be noted: FluxOR thallium flux fluorescence, at 10 µM; hits give high values, scaled: buffer 0, activator control 100.
Turning to `CSC(C(=O)c1cc2ccccc2o1)c1ccccc1` (centres undefined), the outcome was inactive.

For the compound `Cc1cc(C(=O)N/N=C/c2cccs2)no1`, the result was inactive.

On to `Cc1cccc(NC(=S)N/N=C(\c2ccccc2)C(C)C)c1`, for which the potentiation was 152% (active).

Regarding `O=C(CC(=O)c1ccccc1O)c1cccc(F)c1`, the potentiation was 188% (active).

For `CS(=O)(=O)N1CCN(c2ccccc2NC(=O)CSc2nnc(-c3ccco3)o2)CC1`, the result was inactive.

Regarding `O=C(NC(=S)N1CCCC1)c1ccc(Cl)cc1`, the outcome was inactive.

`Cc1ccc(C(=O)NNC(=O)CCCCC(=O)NNC(=O)c2ccc(C)cc2)cc1`: the result was inactive.

Take `CN(C)S(=O)(=O)c1ccc(Cl)c(NC(=O)CN2CCCCCC2)c1`: the outcome was inactive.

In the case of `O=C(COC(=O)CNC(=O)c1ccc(Cl)cc1Cl)Nc1cccc(S(=O)(=O)N2CCCC2)c1`, the result was inactive.

As for `COc1cc(/C=N/NC(=O)c2ccoc2C)ccc1OCCN1CCCCC1`, the result was inactive.

Turning to `CCc1ccc(S(=O)(=O)NC(=S)NC2CCCCC2)cc1`, the potentiation is 312% (active).

For `COc1cccc(C=O)c1OCCCOc1cccc2cccnc12`, the result was inactive.

With `Cc1ccc2nsnc2c1S(=O)(=O)Nc1cccc2nsnc12`, the potentiation was 174% (active).

For `CCOC(=O)c1n[nH]n2c1nc(=S)c1ccccc12`, the potentiation is 246% (active).

With `CCCNC1=CC(=O)CC(C)(C)C1`, the result was inactive.

With `COC(=O)[C@@H]1CCCN1C(=O)CCc1nnc(CCC2CCCCC2)o1`, the outcome was inactive.

In the case of `CC(C)c1nc2sc3c(=S)nc[nH]c3c2c2c1CCC2`, the potentiation is 310% (active).

On to `O=C(c1ccc(COc2ccc(Cl)cc2)o1)N1CCN(Cc2ccc3c(c2)OCO3)CC1`, for which the outcome was inactive.

`O=C(/C=C/c1ccc(Br)cc1)NC(=S)Nc1ccc(S(=O)(=O)Nc2nccs2)cc1`: the outcome was inactive.
